Hits are enriched below; roughly 31% of the tested compounds scored in any of these assays.
PLAP activator – human PLAP activation; AID 696; activation fold at 20 µM; purified PLAP enzyme, luminescent substrate read-out; stronger effect = higher value; hit rate 1.2% among 96,000; P05187; in the data active means activation fold above about 2
CYP2C19 inhib – inhibitors of human CYP2C19; P33261; CYP2C19 Supersomes, luciferin-H EGE luminescence, 30 min; inhibition, % at 5 µM; hit rate 21% among 96,000; AID 778;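 active means CYP2C19 inhibition above a set limit at 5 µM in the primary screen, cut at about 50% in these data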;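 further: plate controls were negative control wells for no effect and 2.5 mM tranylcypromine positive control for full effect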
Target sequence (P33261 whole entry, looked up): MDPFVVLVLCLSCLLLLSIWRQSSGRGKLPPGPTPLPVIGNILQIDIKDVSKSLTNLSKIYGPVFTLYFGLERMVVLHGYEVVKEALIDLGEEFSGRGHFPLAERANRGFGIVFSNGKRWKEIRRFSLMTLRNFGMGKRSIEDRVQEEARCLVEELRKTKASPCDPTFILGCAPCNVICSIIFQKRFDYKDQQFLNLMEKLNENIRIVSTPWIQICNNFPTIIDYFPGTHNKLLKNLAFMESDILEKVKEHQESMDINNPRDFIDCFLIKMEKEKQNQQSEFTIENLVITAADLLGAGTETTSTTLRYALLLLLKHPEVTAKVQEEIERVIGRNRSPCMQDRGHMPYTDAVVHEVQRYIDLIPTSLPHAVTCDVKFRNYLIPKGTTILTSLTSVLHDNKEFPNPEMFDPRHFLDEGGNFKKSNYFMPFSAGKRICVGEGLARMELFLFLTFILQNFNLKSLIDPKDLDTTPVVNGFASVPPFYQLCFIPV
CYP2C19 act – increases human CYP2C19 enzyme activity; 96,000 tested, under 10 active; P33261; activation factor at 5 µM; AID 1025; recombinant CYP2C19, luciferin-H EGE luminescence; stronger effect = higher value; 0 = fully inhibited enzyme, 1 = untreated enzyme;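 active means activation factor of at least 2 at 5 µM in the primary screen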;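 further: 0 = wells with 2.5 mM tranylcypromine and 1 = vehicle-only wells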
CYP2C9 inh – human CYP2C9 inhibition. hit rate 20% among 96,000. inhibition, % at 5 µM. P11712. CYP2C9 Supersomes, luciferin-H conversion, luminescence;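 active means blocking of liver enzyme CYP2C9 beyond about 50% at 5 µM, limit read from the data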
CYP2C9 activ – increases human cytochrome P450 2C9 activity; P11712; recombinant CYP2C9, luciferin-H conversion, luminescence; stronger effect = higher value; factor 1 = untreated enzyme, 0 = blocked; activation factor at 5 µM; hit rate 1.4% among 96,000; AID 1024;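 active means activation factor of 2 or more for CYP2C9 at a 5 µM dose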;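 further: 0 = sulfaphenazole-blocked wells and 1 = vehicle-only wells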
* = called active by the depositor.

SMILES | PLAP activator | CYP2C19 inhib | CYP2C19 act | CYP2C9 inh | CYP2C9 activ
O=C(Nc1ccccc1)N(CCCN1CCOCC1)Cc1ccccc1F | 1.1 | 13 | 0.9 | 25 | 0.8
O=C(NC1CC1)c1ccc(S(=O)(=O)NC2CCCCCC2)cc1 | 0.8 | 54* | 0.5 | 35 | 0.7
CC1CC(C)CN(C2CCN(Cc3cccnc3)CC2)C1 (stereo not drawn) | 1 | 3 | 1 | 12 | 0.9
CC(=O)Nc1ccc(S(=O)(=O)N2CCN(c3cc(C)nc4ccccc34)CC2)cc1 | 1.6 | 45 | 0.6 | 66* | 0.3
Cc1cc(OCC(=O)N2CCOCC2)c(C(C)C)cc1Cl | 1.1 | 80* | 0.2 | 14 | 0.9
CCOC(=O)C1CCN(C(c2cc3ccc(C)c(C)c3[nH]c2=O)c2nnnn2C2CCCCC2)CC1 (stereo not drawn) | 1.6 | 80* | 0.2 | 90* | 0.1
COc1cccc(C2=NOC(C(=O)N3CCN(Cc4ccccc4)CC3)C2)c1OC (stereo not drawn) | 1.3 | 16 | 0.8 | -111 | 2.1*
O=C(CN1C(=O)COc2ccccc21)c1cccc(Cl)c1 | 0.9 | 99* | 0 | 93* | 0.1
COc1ccc(NC(=O)C2CC(c3ccc(OC)c(OC)c3)=NO2)cc1OC (stereo not drawn) | 1.2 | 1 | 1 | 18 | 0.8
Cc1ccc(C)c2[nH]c(=O)c(CN(CCN3CCOCC3)Cc3nnnn3CC3CCCO3)cc12 (stereo not drawn) | 1.6 | -6 | 1.1 | -14 | 1.1
CCOC(=O)c1c(C)[nH]c(C(=O)CN2CCOCC2)c1C | 1 | 18 | 0.8 | 13 | 0.9
COc1ccc(OC)c(S(=O)(=O)Nc2ccc(CC(=O)O)cc2)c1 | 0.8 | -3 | 1 | 2 | 1
CC12CCC(C(=O)Nc3ccc(SC(F)F)cc3)(CC1=O)C2(C)C (stereo not drawn) | 0.9 | 9 | 0.9 | 24 | 0.8
Cc1ccc2[nH]c(-c3cccc(N)c3)cc2c1 | 0.9 | 7 | 0.9 | 36 | 0.6
Nc1ccc2nn(-c3cccc4ccccc34)nc2c1 | 0.9 | 49 | 0.5 | 51* | 0.5
COc1ccc(CN(CCCN2CCOCC2)S(=O)(=O)N(C)C)cc1OC | 0.9 | 9 | 0.9 | 3 | 1
O=C(Nc1ccc(C(=O)N2CCCCC2)cc1)C1CCCCC1 | 1.1 | -2 | 1 | 4 | 1
CCOC(=O)CNc1nc(OCC#N)nc(N2CCOCC2)n1 | 1.1 | -11 | 1.1 | -9 | 1.1
Cc1c(C(=O)C(C)C)n(C)c2ccccc12 | 1.1 | 1 | 1 | -12 | 1.1
O=c1[nH]c2cc3c(cc2cc1C(c1nnnn1CC1CCCO1)N1CCCCCC1)OCCO3 (stereo not drawn) | 1.5 | 7 | 0.9 | 79* | 0.2
COc1ccc(OC)c(NC(=O)CCN2CCN(Cc3ccccc3)CC2)c1 | 1.6 | 14 | 0.9 | 5 | 0.9
COc1ccccc1N(C(=O)c1snc(C(N)=O)c1N)C(C(=O)NCCC(C)C)c1ccco1 (stereo not drawn) | 0.9 | 12 | 0.9 | 18 | 0.8
COc1ccc(C2NC(=O)NC3=C2CCc2ccccc23)cc1 (stereo not drawn) | 1.1 | 81* | 0.2 | 16 | 0.8
COc1ccc(S(=O)(=O)N2CCCC(C(=O)NCc3ccccn3)C2)cc1 (stereo not drawn) | 1.2 | 15 | 0.9 | -138 | 2.4*
c1ccc(CSc2nnc(-c3ccco3)n2Cc2ccco2)cc1 | 1.4 | 78* | 0.2 | 22 | 0.8
SMILES | PLAP activator | CYP2C19 inhib | CYP2C19 act | CYP2C9 inh | CYP2C9 activ
O=C(NNC(=S)Nc1ccccc1)c1ccco1 | 1.6 | 0 | 1 | -5 | 1.1
O=C(COc1ccccc1Cl)Nc1nc(-c2cccs2)cs1 | 1.1 | 41 | 0.6 | 82* | 0.2
COc1ccc(N(CC(=O)Nc2ccc(C)cn2)S(=O)(=O)c2c(C)nn(C)c2C)cc1 | 1.6 | 86* | 0.1 | 84* | 0.2
COCC(C)n1c(SCc2nc(N)nc(Nc3ccccc3C)n2)nc2ccccc2c1=O (stereo not drawn) | 1.7 | 74* | 0.3 | 95* | 0
C/C=C/c1ccc(OCCn2cncn2)c(OC)c1 | 1.1 | 65* | 0.4 | 40 | 0.6
COc1ccc(Cl)cc1N1C(=O)CC(N2CCc3ccccc32)C1=O (stereo not drawn) | 1.2 | 91* | 0.1 | 33 | 0.7
COc1ccccc1NC(=O)COc1ccc(/C=N/NC(=O)CSCc2ccc(Cl)cc2)cc1 | 1.1 | 63* | 0.4 | 66* | 0.3
COC(=O)NNC(=O)COc1ccc(Br)c(C)c1 | 1 | -10 | 1.1 | 5 | 0.9
Cc1[nH]c2ccccc2c1C(=O)CN1CCCCC1C (stereo not drawn) | 1 | -1 | 1 | -2 | 1
CCCc1cc(C(=O)Nc2c(C)n(C)n(-c3ccccc3)c2=O)no1 | 1.2 | 10 | 0.9 | 22 | 0.8
Cc1nc2c(c(=O)n1CCC(C)C)c1nc3ccccc3nc1n2Cc1ccc2c(c1)OCO2 | 1.3 | 22 | 0.8 | 58* | 0.4
CCOc1cc(C2Nc3cccc4cccc(c34)N2)ccc1O | 1 | 69* | 0.3 | 38 | 0.6
CCOc1cc(C(=O)N(C)c2ccccc2)cc(OCC)c1OCC | 1.5 | 57* | 0.4 | 22 | 0.8
Cc1ccc(-c2nnc(SCC(=O)N3CCCc4ccccc43)n2N)cc1 | 0.9 | 58* | 0.4 | -19 | 1.2
COc1ccccc1OCCn1c(CO)nc2ccccc21 | 1 | 56* | 0.4 | 18 | 0.8
Cc1ccc(S/C=C\C(=O)c2ccccc2)cc1 | 0.9 | 12 | 0.9 | 10 | 0.9
COc1ccc(S(=O)(=O)N(Cc2ccccc2)Cc2nc(-c3ccccc3)no2)cc1 | 1 | 87* | 0.1 | 92* | 0.1
CCn1c(-c2ccc(Cl)cc2)n[nH]c1=S | 0.8 | 26 | 0.7 | 6 | 0.9
N#CC1(C#N)C2=C(CCCC2)NC(c2ccccc2)C1(C#N)C#N (stereo not drawn) | 1.5 | 15 | 0.9 | 40 | 0.6
Cc1ccc(NC(=O)N2CCC(NC(=O)C(C)(C)C)CC2)cc1 | 1.1 | 6 | 0.9 | 4 | 1
Cc1nn(CC(O)CN2c3ccccc3Sc3ccccc32)c(C)c1Br (stereo not drawn) | 1.5 | 89* | 0.1 | 93* | 0.1
c1ccc(-c2nc3ccccc3nc2N2CCOCC2)cc1 | 0.9 | 52* | 0.5 | 20 | 0.8
O=C(NC1=NCCS1)c1cccs1 | 1.2 | 6 | 0.9 | 5 | 0.9
CCCN1Cc2cccc(C(=O)Nc3ccc(CC)cc3)c2C1=O | 0.8 | 2 | 1 | 42 | 0.6
Cc1ccccc1-c1nn2c(-c3ccccc3)nnc2s1 | 0.9 | 87* | 0.1 | 56* | 0.4
CCOC(=O)N1CCN(C(=O)C2CCN(S(=O)(=O)c3ccccc3)CC2)CC1 | 1.7 | 4 | 1 | -3 | 1
Cc1cc(NC(=O)CSc2nc(-c3cccnc3)ccc2C#N)no1 | 0.8 | 33 | 0.7 | 48 | 0.5
CC(Sc1nnc(NC(=O)c2cc3ccccc3oc2=O)s1)c1ccccc1 (stereo not drawn) | 1.2 | 19 | 0.8 | 29 | 0.7
CC(C)Sc1nnc([C@H](C)NC(=O)OC(C)(C)C)o1 | 0.9 | 57* | 0.4 | 24 | 0.8

Screens (PubChem)
